Laboratory results taken from PubChem BioAssay.
Active and inactive are the calls of the source.

How the values were obtained:
[1] = test system: PRMT1 (protein arginine N-methyltransferase 1); assay: PRMT1 binders on small-molecule microarrays, primary screen, biochemical, small-molecule microarray, 635 nm fluorescence (AID 1088); settings: small-molecule microarray binding, higher = more signal;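 note: binding of Prmt1 protein to compounds spotted on small-molecule microarray slides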
[2] = yeast growth modulation, basal conditions, primary screen, YJM789 clinical isolate, OD600, 24 h (AID 1089);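 note: growth of clinical yeast isolate S. cerevisiae YJM 789 seeded 1000 cells per well; test concentration not given here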; settings: S. cerevisiae YJM789 growth, higher = more signal, called active from +8 up or from −8 down
[3] = fission yeast growth modulation, primary screen, strain 972, OD600, 24 h, no modulator (AID 1090);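 note: basal condition with compound alone and no growth modifier present; test concentration not given here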; settings: S. pombe 972 growth, higher = more signal, called active from +8 up or from −8 down
[4] = S. cerevisiae growth modulation with rapamycin, primary screen, strain BY4716, OD600, 96 h (AID 1091); settings: higher = more signal, called active from +8 up or from −8 down; note: test concentration not given here
[5] = target: Torsin-1A-interacting protein 2 (Homo sapiens) (UniProt Q8NFQ8); assay: LULL1 binders on small-molecule microarray, primary screen, cell lysate, human LULL1 lysate, 635/667 nm fluorescence (AID 1092); settings: hLULL1 lysate binding, 635 nm fluorescence, higher = more signal;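 note: probe is lysate of COS7 cells overexpressing human LULL1; score merges per-feature 667 nm fluorescence with signal-to-noise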
Chain of Torsin-1A-interacting protein 2 (Homo sapiens) (Q8NFQ8 whole entry, looked up): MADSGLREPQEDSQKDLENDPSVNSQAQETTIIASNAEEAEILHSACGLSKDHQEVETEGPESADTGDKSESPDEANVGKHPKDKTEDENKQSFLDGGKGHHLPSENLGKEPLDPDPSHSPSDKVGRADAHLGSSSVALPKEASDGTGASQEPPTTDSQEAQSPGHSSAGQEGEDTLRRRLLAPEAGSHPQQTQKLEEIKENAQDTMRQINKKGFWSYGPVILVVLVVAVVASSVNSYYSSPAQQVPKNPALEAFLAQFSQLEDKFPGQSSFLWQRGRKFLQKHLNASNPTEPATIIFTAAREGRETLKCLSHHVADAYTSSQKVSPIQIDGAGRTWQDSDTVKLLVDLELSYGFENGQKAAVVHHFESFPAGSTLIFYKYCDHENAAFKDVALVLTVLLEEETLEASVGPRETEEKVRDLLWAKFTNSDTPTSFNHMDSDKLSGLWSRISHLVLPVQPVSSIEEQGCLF

[6] = E. coli growth modulation, two-sided OD650, primary screen, E. coli filamentation project, strain DRC41, 24 h (AID 1093); settings: OD650, 24 h, higher = more signal, called active from +8 up or from −8 down;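 note: MC1000 strain lacking acrAB efflux and sulA so SOS filamentation is blocked; test concentration not given here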
[7] = small-molecule microarray binders of probe aLefty2, primary screen, biochemical, biotinylated probe, 635/667 nm fluorescence (AID 1094); settings: higher = more signal;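 note: score merges spot fluorescence near 667 nm with spot signal-to-noise ratio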
[8] = test system: Noggin (protein binding on small-molecule microarray); assay: Noggin binders on small-molecule microarray, primary screen, biochemical, 635/667 nm fluorescence (AID 1095); settings: 635 nm fluorescence, higher = more signal;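 note: score merges 667 nm feature fluorescence with signal to noise over triplicate slides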
[9] = target: Neurogenic locus notch homolog protein 3 (Homo sapiens) (UniProt Q9UM47); assay: NOTCH3 binders on small-molecule microarray, primary screen, biochemical, 635/667 nm fluorescence (AID 1096); settings: NOTCH3 binding, 635 nm fluorescence, higher = more signal
Chain of Neurogenic locus notch homolog protein 3 (Homo sapiens) (Q9UM47 whole entry, looked up): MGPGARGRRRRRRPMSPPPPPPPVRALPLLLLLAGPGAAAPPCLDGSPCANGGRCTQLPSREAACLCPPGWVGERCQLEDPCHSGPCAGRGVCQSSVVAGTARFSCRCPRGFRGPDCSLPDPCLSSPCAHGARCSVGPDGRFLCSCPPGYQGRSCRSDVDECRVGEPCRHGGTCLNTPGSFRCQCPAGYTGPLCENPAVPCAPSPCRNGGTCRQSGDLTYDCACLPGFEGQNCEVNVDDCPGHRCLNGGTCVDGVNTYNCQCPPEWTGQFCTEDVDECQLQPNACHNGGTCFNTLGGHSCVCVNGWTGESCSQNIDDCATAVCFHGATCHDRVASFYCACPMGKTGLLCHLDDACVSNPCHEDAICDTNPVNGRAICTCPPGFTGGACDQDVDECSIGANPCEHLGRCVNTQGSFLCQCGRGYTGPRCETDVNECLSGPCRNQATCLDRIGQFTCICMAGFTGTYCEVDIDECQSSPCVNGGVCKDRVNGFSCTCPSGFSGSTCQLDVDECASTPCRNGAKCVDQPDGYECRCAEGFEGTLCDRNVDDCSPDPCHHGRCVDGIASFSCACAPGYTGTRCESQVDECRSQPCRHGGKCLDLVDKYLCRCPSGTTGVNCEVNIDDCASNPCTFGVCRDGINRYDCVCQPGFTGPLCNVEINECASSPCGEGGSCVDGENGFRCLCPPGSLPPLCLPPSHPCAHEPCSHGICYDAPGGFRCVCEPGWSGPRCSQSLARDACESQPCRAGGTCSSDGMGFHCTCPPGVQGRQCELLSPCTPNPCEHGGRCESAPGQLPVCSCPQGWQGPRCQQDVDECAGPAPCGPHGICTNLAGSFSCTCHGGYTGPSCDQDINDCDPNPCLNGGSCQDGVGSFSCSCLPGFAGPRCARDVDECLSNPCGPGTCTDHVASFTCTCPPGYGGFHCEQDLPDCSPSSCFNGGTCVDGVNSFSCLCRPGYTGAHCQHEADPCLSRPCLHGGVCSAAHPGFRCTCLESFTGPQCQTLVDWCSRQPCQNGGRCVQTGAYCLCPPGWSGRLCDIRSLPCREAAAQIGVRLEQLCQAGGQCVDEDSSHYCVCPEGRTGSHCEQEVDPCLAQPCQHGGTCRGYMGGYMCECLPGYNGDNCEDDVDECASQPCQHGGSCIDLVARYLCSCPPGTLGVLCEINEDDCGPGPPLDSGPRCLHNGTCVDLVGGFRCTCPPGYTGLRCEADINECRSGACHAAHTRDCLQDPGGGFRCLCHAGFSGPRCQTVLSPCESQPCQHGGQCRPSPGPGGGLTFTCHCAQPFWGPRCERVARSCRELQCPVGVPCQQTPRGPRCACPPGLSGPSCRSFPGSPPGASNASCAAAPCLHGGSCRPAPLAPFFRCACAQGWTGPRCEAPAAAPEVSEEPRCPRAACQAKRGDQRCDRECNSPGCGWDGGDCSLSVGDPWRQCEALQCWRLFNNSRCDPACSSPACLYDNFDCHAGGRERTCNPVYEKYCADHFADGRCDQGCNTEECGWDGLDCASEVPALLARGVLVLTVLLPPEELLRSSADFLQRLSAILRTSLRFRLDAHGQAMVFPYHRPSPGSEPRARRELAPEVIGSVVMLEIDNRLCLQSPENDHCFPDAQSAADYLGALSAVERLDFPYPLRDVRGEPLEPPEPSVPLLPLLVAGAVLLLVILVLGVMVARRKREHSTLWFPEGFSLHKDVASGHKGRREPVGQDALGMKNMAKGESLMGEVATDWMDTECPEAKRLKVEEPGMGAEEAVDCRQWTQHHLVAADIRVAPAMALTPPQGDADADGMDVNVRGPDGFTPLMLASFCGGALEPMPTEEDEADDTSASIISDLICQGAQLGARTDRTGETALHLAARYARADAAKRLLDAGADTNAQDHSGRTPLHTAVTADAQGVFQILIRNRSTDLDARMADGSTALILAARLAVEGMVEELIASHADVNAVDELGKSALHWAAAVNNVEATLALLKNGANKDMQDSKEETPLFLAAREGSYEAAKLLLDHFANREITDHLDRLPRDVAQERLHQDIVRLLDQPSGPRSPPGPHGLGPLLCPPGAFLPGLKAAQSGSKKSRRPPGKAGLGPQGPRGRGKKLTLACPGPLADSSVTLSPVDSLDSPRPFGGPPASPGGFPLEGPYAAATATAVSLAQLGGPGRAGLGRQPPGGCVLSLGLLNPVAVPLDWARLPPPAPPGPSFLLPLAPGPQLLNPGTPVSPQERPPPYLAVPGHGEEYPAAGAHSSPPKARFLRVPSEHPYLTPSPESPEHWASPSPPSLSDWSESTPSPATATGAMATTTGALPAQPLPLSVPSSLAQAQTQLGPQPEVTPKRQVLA

[10] = small-molecule microarray binders of probe aEGFR, primary screen, biochemical, biotinylated probe, 635/667 nm fluorescence (AID 1097); settings: higher = more signal;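 note: probe is a biotinylated anti-EGFR antibody binding compounds printed on slides; score combines fluorescence near 667 nm and signal to noise of each spot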
[11] = test system: Plasmodium falciparum Sir2 (PF13_0152, Sir2A); assay: pfSir2 binders on small-molecule microarrays, primary screen, biochemical, small-molecule microarray, 635 nm fluorescence (AID 1098); settings: small-molecule microarray binding, fluorescence 635 nm; higher = more signal;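 note: score merges spot fluorescence intensity with its signal-to-noise ratio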
[12] = small-molecule microarray binders of probe aDKK1, primary screen, biochemical, biotinylated probe, 635/667 nm fluorescence (AID 1099); settings: higher = more signal;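 note: score merges 667nm spot fluorescence with signal to noise across triplicate slides; reference of the scale not given here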
[13] = small-molecule microarray binders of probe aCHRDL2, primary screen, biochemical, biotinylated probe, 635/667 nm fluorescence (AID 1100); settings: higher = more signal
[14] = splicing luciferase reporter signal modulators, primary screen, spliceosome inhibition project, cell-based, HEK293, splice +/- reporter (AID 1101); settings: luminescence, 24 h, higher = more signal, called active from +8 up or from −8 down;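 note: HEK293 cells carrying a splicing-competent luciferase reporter gene; test concentration not given here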
[15] = target: Fibroblast growth factor 10 (Homo sapiens) (UniProt O15520); assay: FGF10 binders on small-molecule microarrays, primary screen, biochemical, small-molecule microarray, 635 nm fluorescence (AID 1102); settings: FGF10 binding, fluorescence 635 nm, higher = more signal
Chain of Fibroblast growth factor 10 (Homo sapiens) (O15520 whole entry, looked up): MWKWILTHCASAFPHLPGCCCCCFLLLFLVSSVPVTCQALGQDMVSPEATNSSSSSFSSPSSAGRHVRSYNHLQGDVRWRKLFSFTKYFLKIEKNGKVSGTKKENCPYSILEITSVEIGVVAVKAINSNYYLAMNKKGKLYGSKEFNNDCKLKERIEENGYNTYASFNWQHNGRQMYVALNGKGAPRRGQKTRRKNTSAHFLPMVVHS

[16] = test system: glycogen synthase kinase-3 (GSK3A per assay name; protocol says GSK3B); assay: GSK3 binders on small-molecule microarrays, primary screen, biochemical, small-molecule microarray, 635 nm fluorescence, GSK3A (AID 1103); settings: small-molecule microarray binding, fluorescence 635 nm; higher = more signal; note: the record names both GSK3A and GSK3B
[17] = target: Epidermal growth factor receptor (Homo sapiens) (UniProt P00533); assay: EGFR binders on small-molecule microarrays, primary screen, biochemical, small-molecule microarray, 635 nm fluorescence (AID 1104); settings: EGFR binding, higher = more signal;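 note: score merges 667 nm emission intensity with spot signal to noise over triplicate slides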
Chain of Epidermal growth factor receptor (Homo sapiens) (P00533 whole entry, looked up): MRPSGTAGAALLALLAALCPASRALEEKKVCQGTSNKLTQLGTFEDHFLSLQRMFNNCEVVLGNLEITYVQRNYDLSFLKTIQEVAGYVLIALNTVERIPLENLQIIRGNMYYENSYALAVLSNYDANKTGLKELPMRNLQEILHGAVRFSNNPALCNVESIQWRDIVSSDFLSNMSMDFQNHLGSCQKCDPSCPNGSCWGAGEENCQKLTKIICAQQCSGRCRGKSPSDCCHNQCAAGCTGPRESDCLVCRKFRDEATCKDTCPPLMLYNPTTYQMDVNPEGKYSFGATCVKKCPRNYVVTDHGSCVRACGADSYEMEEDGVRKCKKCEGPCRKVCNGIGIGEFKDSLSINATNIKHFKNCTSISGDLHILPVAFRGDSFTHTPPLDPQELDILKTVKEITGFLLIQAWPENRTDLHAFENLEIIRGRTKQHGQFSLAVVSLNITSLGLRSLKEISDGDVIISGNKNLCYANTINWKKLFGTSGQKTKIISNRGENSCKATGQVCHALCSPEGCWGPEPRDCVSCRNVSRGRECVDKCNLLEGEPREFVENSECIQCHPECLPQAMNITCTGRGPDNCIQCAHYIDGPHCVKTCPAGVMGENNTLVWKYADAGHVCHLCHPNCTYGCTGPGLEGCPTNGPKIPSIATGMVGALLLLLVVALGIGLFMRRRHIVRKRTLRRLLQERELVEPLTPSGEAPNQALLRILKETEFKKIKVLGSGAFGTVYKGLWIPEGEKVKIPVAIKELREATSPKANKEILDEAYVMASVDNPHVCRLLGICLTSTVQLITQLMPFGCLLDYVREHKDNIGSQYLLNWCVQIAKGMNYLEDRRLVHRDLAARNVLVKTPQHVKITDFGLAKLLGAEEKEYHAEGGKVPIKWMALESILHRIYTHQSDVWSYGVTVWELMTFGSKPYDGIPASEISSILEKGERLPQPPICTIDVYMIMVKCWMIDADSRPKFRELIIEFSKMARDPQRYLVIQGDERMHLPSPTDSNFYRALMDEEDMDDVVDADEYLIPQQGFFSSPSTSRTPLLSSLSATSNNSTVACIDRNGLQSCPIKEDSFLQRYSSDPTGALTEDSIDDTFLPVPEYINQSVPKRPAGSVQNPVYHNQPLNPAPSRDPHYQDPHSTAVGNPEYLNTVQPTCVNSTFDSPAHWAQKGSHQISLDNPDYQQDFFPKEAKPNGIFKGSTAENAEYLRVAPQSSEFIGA

[18] = target: Follistatin-related protein 3 (Homo sapiens) (UniProt O95633); assay: FSTL3 binders on small-molecule microarrays, primary screen, biochemical, small-molecule microarray, 635 nm fluorescence (AID 1105); settings: FSTL3 binding, higher = more signal;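 note: score merges emission near 667 nm and signal to noise per printed spot across three slides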
Chain of Follistatin-related protein 3 (Homo sapiens) (O95633 whole entry, looked up): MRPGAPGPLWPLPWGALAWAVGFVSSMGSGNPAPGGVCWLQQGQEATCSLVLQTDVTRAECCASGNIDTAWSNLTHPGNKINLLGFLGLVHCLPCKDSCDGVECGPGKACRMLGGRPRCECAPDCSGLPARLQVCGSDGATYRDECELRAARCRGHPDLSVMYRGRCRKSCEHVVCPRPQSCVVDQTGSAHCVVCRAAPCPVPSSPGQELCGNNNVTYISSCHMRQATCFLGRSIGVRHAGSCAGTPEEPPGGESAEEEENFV

[19] = target: Dickkopf-related protein 1 (Homo sapiens) (UniProt O94907); assay: DKK1 binders on small-molecule microarrays, primary screen, biochemical, small-molecule microarray, 635 nm fluorescence scan (AID 1106); settings: DKK1 binding, higher = more signal;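 note: score merges emission near 667 nm with signal to noise over three replicate slides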
Chain of Dickkopf-related protein 1 (Homo sapiens) (O94907 whole entry, looked up): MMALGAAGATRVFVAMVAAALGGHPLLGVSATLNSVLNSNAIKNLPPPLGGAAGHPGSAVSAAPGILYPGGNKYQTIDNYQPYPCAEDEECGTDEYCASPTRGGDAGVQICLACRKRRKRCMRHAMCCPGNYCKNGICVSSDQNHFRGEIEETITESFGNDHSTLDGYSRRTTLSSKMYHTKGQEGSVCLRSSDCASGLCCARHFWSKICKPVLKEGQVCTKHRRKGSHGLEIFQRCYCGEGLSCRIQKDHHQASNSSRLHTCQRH

[20] = test system: Inhibin beta A chain (activin A); assay: INHBA (activin A) binders on microarrays, primary screen, biochemical, small-molecule microarray, 635 nm fluorescence scan (AID 1107); settings: small-molecule microarray binding, higher = more signal;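 note: mouse activin A protein probed at 4.33 µg/mL on printed slides; score merges bound-protein fluorescence near 667 nm with spot signal-to-noise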

Compound | composite z-score [1] | z-score [2] | z-score [3] | z-score [4] | composite z-score [5] | z-score [6] | composite z-score [7] | composite z-score [8] | composite z-score [9] | composite z-score [10] | composite z-score [11] | composite z-score [12] | composite z-score [13] | z-score [14] | composite z-score [15] | composite z-score [16] | composite z-score [17] | composite z-score [18] | composite z-score [19] | composite z-score [20]
COCCOC(=O)N1C(=O)[C@@]2(c3cc(C#CC4=CCCCC4)ccc31)[C@H](c1ccc(O)cc1)N1[C@H](c3ccccc3)[C@H](c3ccccc3)OC(=O)[C@H]1[C@@H]2C(=O)N1CCN(c2ncccn2)CC1 | 0.234 | 0.358 (inactive) | 0.371 (inactive) | 0.58 (inactive) | -0.142 | -0.737 (inactive) | -0.192 | -1.1 | -0.756 | -0.348 | -0.0148 | -0.222 | 0.649 | -0.297 (inactive) | -0.769 | -0.858 | -1.04 | -1.85 | -1.22 | -0.918
CC(C)N1C(=O)c2ccccc2[C@@H](C(=O)NC2CC2)[C@@H]1c1ccc(CO)cc1 | 0.672 | -0.904 (inactive) | -0.826 (inactive) | -0.39 (inactive) | 0.968 | 0.141 (inactive) | -0.117 | 0.521 | -0.201 | -0.156 | 0.869 | -0.18 | -0.194 | 0.381 (inactive) | -0.114 | 0.621 | -0.0202 | 0.552 | 0.37 | 1.13
CC(=O)NCCCC[C@@H]1NC(=O)[C@H]2C[C@@H](C(=O)NCCCC[N+](C)(C)C)[C@@H](c3cccc(OCCO)c3)N2C1=O | 1.41 | -0.369 (inactive) | -1.27 (inactive) | -1.92 (inactive) | 1.97 | 1.08 (inactive) | 0.0503 | 1.81 | 1.01 | 0.162 | 0.0726 | 0.186 | -0.201 | -0.307 (inactive) | 1.37 | 0.536 | 1.17 | 1.54 | 1.83 | -0.416
C=CC[C@@]1(C(=O)N2CCOCC2)N=C(c2ccc(OCCCO)cc2)O[C@@H]1c1ccccc1CN=[N+]=[N-] | 1.56 | 0.0366 (inactive) | 0.472 (inactive) | -0.74 (inactive) | 3.28 | 0.0893 (inactive) | 0.691 | 0.355 | 1.09 | 0.776 | 0.706 | 0.906 | 1.18 | 1.02 (inactive) | 1.48 | 1.32 | 0.749 | 1.05 | 0.472 | 1.34
C[N+](C)(C)CCCC[C@@H]1NC(=O)[C@H]2C[C@@H](C(=O)NCCCCCCN)[C@@H](c3ccc(O)cc3)N2C1=O | 1.26 | 0.731 (inactive) | -1.51 (inactive) | 1.13 (inactive) | 1.57 | 0.766 (inactive) | 0.265 | -0.232 | 0.64 | 0.155 | 1.38 | 0.608 | 0.659 | 0.587 (inactive) | 0.687 | 1.3 | -0.397 | -0.0878 | 0.0717 | -0.695
CN(C)CCCNC(=O)[C@@]1(C)c2ccccc2C(=O)N(Cc2ccccc2)[C@H]1c1ccc(CO)cc1 | 0.988 | -0.466 (inactive) | -0.505 (inactive) | -0.577 (inactive) | 2.82 | 1.16 (inactive) | 0.151 | 0.0474 | -0.652 | -0.0639 | 1.71 | -0.719 | 0.683 | 0.711 (inactive) | -0.476 | -0.35 | -1.48 | -0.456 | 0.0494 | 1
O=C1NC(=O)C2C1C=CC(C(O)CCc1ccccc1)N2Nc1ccc(Cl)cc1Cl (stereo not given) | 0.23 | -0.455 (inactive) | -2.05 (inactive) | 0.0242 (inactive) | 2.73 | -0.748 (inactive) | 0.379 | -0.839 | -0.0822 | 0.0122 | 0.187 | 1.39 | 1.29 | 1.5 (inactive) | 0.265 | 0.107 | -0.973 | 0.195 | -0.743 | 1.28
CN(C)C(=O)[C@@]1(CCS(=O)(=O)c2ccccc2)N=C(c2ccc(OCCCO)cc2)O[C@H]1c1ccccc1 | 1.07 | -0.308 (inactive) | -0.255 (inactive) | 0.117 (inactive) | 3.51 | -0.16 (inactive) | 0.0932 | -0.135 | 1.08 | -0.0215 | 1.32 | 0.415 | 0.854 | 2.27 (inactive) | 0.961 | 1.29 | -0.806 | 0.455 | -0.94 | 0.54
CC1=C([C@H](O)CCc2ccccc2)[C@H](CO)[C@@H]2C(=O)N(C)C(=O)[C@@H]2C1 | 0.958 | 0.618 (inactive) | -0.589 (inactive) | 0.123 (inactive) | 1.07 | 1.3 (inactive) | -0.152 | 0.296 | 0.394 | -0.154 | 0.843 | -0.173 | -0.495 | 0.626 (inactive) | 0.383 | 0.271 | 0.243 | 0.491 | 0.446 | 0.162
O=C1N(Cc2ccccc2)Cc2ccccc2[C@@H]2OC(c3ccc(OCCCO)cc3)=N[C@]12CCS(=O)(=O)c1ccccc1 | 1.57 | 1.01 (inactive) | 1.41 (inactive) | 14.9 (active) | 2.96 | 0.0267 (inactive) | 0.228 | 0.49 | 0.763 | 0.209 | 0.596 | -0.0422 | 1.05 | 0.0631 (inactive) | 1.04 | 0.309 | 0.607 | 0.291 | -0.222 | 0.772
